Data taken from PubChem BioAssay (EPA / NIEHS).
Records with an inconclusive call do not appear. Activity calls are given as the source filed them. Rule for the calls, unless noted: active = hit-call score of the fitted dose curve at least 0.9, where 1 is the maximum; inconclusive = response in the unintended direction; inactive = score below 0.9.

Experiments:
[1] = TOX21_p53_BLA_p2_viability: Viability Assessment in the Tox21 HCT-116 p53 Agonism Beta-lactamase Assay, Phase 2 (AID 2283591);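 note: actives lower the ATP signal meaning cytotoxicity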
Method in brief: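 HCT116 p53-bla cells, 4000/well, dosed after 5 h plating (217-fold dilution of DMSO stocks) and incubated 16 h at 37C. Viability taken as cellular ATP by CellTiter-Glo luminescence after 30 min RT; signal loss marks cytotoxicity.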

[2] = biological target: Cellular tumor antigen p53 (Homo sapiens) (UniProt P04637); assay: TOX21_p53_BLA_p2_ratio: Tox21 HCT-116 p53 Agonism Beta-lactamase Assay, Ratio, Phase 2 (AID 2283592)
Method in brief: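 HCT-116 cells with p53-responsive beta-lactamase reporter, 4000 cells/well, preincubated 5 h, then compound in DMSO (217-fold dilution) for 16 h at 37C. CCF4-AM substrate 2 h at room temperature; 460/530 nm emission ratio fitted upward versus DMSO.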

[3] = TOX21_p53_BLA_p3_viability: Viability Assessment in the Tox21 HCT-116 p53 Agonism Beta-lactamase Assay, Phase 3 (AID 2283593)
Method in brief: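 HCT116 cells, 4000/well, dosed 5 h after plating by pin transfer (217-fold dilution from DMSO stock) and incubated 16 h at 37C, 5% CO2. Viability read as ATP luminescence with CellTiter-Glo after 30 min at room temperature.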

[4] = biological target: Cellular tumor antigen p53 (Homo sapiens) (UniProt P04637); assay: TOX21_p53_BLA_p3_ratio: Tox21 HCT-116 p53 Agonism Beta-lactamase Assay, Ratio, Phase 3 (AID 2283596)
Method in brief: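 HCT116 p53-bla cells (4000/well) given compound in DMSO (217-fold dilution) after 5 h, incubated 16 h at 37C. CCF4-AM substrate 2 h at room temperature; 460/530 nm emission ratio, gain fitted against DMSO.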

[5] = TOX21_p53_BLA_p4_viability: Viability Assessment in the Tox21 HCT-116 p53 Agonism Beta-lactamase Assay, Phase 4 (AID 2283597);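 note: hits lower the luminescence signal meaning cytotoxicity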
Method in brief: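 HCT-116 p53-bla cells, 4000/well, dosed after 5 h attachment and incubated 16 h at 37 °C, 5% CO2. Viability from CellTiter-Glo ATP luminescence after 30 min at room temperature, taken after the beta-lactamase read; loss of signal indicates cytotoxicity.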

[6] = biological target: Cellular tumor antigen p53 (Homo sapiens) (UniProt P04637); assay: TOX21_p53_BLA_p5_ratio: Tox21 HCT-116 p53 Agonism Beta-lactamase Assay, Ratio, Phase 5 (AID 2283599)
Method in brief: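 HCT-116 p53-bla cells (4000/well) plated 5 h, dosed with compound (217-fold DMSO dilution) for 16 h at 37 C; CCF4-AM substrate 2 h at room temperature. Activity is the 460/530 nm emission ratio (405 nm excitation), fitted in gain-of-signal direction versus DMSO.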

[7] = TOX21_p53_BLA_p5_viability: Viability Assessment in the Tox21 HCT-116 p53 Agonism Beta-lactamase Assay, Phase 5 (AID 2283600)
Method in brief: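 HCT-116 p53 beta-lactamase reporter cells, 4000/well, were exposed to compound (pin transfer, 217-fold dilution) for 16 hours at 37C. Cellular ATP was read by CellTiter-Glo luminescence after 30 min at room temperature.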

[8] = biological target: Cellular tumor antigen p53 (Homo sapiens) (UniProt P04637); assay: TOX21_p53_BLA_p4_ratio: Tox21 HCT-116 p53 Agonism Beta-lactamase Assay, Ratio, Phase 4 (AID 2283601)
Method in brief: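 HCT-116 p53 beta-lactamase reporter cells (4000/well) preincubated 5 h, then compound (217-fold dilution of DMSO stock) for 16 h at 37C. CCF4-AM substrate added 2 h at room temperature; 460/530 nm emission ratio fitted upward versus DMSO.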

PGR (gene 5241) [9] = biological target: PGR (gene 5241) (UniProt P06401); assay: TOX21_PR_BLA_Followup_Antagonist_ratio: Tox21 HEK293 Progesterone Receptor (PR) Antagonism Beta-lactamase Follow-Up Assay, Ratio (AID 2283934)
Method in brief: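 PR-UAS-bla HEK293T cells, 3,000/well in 2% charcoal-stripped FBS, given compound plus 1nM R5020 agonist for 16 hr at 37C. Beta-lactamase FRET substrate 2 hours, ratio cleaved/uncleaved fluorescence; viability by CellTiter-Glo in same wells.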

[10] = TOX21_PR_BLA_Followup_Antagonist_viability: Viability Assessment in the Tox21 HEK293 Progesterone Receptor (PR) Antagonism Beta-lactamase Follow-Up Assay (AID 2283936);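 note: hits lower the luminescence signal meaning cytotoxicity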
Method in brief: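 PR-UAS-bla HEK293T cells (3,000/well, 2% charcoal-stripped FBS) given compound plus R5020 agonist, 16 h at 37C. CellTiter-Glo added after bla read, 30 min at room temperature; luminescence loss indicates cytotoxicity.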

[11] = TOX21_PR_LUC_Followup_Antagonist_viability: Viability Assessment in the Tox21 HEK293 Progesterone Receptor (PR) Antagonism Luciferase Follow-Up Assay (AID 2283940)
Method in brief: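 HEK293-PR-A-luc cells kept in charcoal-stripped FBS medium were plated 5 h before compound addition, then exposed 16 h at 37C; viability read as cellular ATP by luciferase luminescence, loss of signal indicating cytotoxicity.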

[12] = TOX21_PR_LUC_Followup_Agonist_viability: Viability Assessment in the Tox21 HEK293 Progesterone Receptor (PR) Agonism Luciferase Follow-Up Assay (AID 2283941);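 note: loss of signal means cytotoxicity so actives lower viability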
Method in brief: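 HEK293-PR-A-luc cells, kept in 10% charcoal-stripped FBS medium, were treated with compounds for 16 h at 37C. Viability read as cellular ATP by luciferase-coupled luminescence; loss of signal indicates cytotoxicity.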

[13] = TOX21_PR_BLA_Followup_Agonist_viability: Viability Assessment in the Tox21 HEK293 Progesterone Receptor (PR) Agonism Beta-lactamase Follow-Up Assay (AID 2283935);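 note: signal loss means lower viability so actives are cytotoxic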
Method in brief: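 PR-UAS-bla HEK293T cells in 2% charcoal-stripped FBS medium, plated 6 hr before compound addition, exposed 16 hr at 37C. Viability read by CellTiter-Glo ATP luminescence after 30 min at room temperature, in the same wells as the beta-lactamase readout.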

PGR (gene 5241) [14] = biological target: PGR (gene 5241) (UniProt P06401); assay: TOX21_PR_LUC_Followup_Antagonist: Tox21 HEK293 Progesterone Receptor (PR) Antagonism Luciferase Follow-Up Assay (AID 2283938);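 note: curve fitted upward as signal gain over DMSO baseline despite antagonist label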
Method in brief: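 HEK293-PR-A-luc cells, 3,000/well, preincubated 5 h at 37C before compound addition in DMSO; 16 h compound exposure at 37C. ONE-Glo luciferase luminescence read after 30 min at room temperature, fitted relative to DMSO baseline.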

PGR (gene 5241) [15] = biological target: PGR (gene 5241) (UniProt P06401); assay: TOX21_PR_BLA_Followup_Agonist_ratio: Tox21 HEK293 Progesterone Receptor (PR) Agonism Beta-lactamase Follow-Up Assay, Ratio (AID 2283933)
Method in brief: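 PR-UAS-bla HEK293T cells in medium with 2% charcoal-stripped FBS were dosed after 6 h plating and incubated 16 h at 37C. LiveBLAzer FRET substrate was added for 2 h at room temperature. Cleaved/uncleaved substrate ratio fitted against DMSO; CellTiter-Glo viability run in the same wells.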

PGR (gene 5241) [16] = biological target: PGR (gene 5241) (UniProt P06401); assay: TOX21_PR_LUC_Followup_Agonist: Tox21 HEK293 Progesterone Receptor (PR) Agonism Luciferase Follow-Up Assay (AID 2283937; active = hit-call score of the fitted dose curve at least 0.9, where 1 is the maximum; inactive = score below 0.9)
Method in brief: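 HEK293-PR-A-luc cells, conditioned 5 days in 10% charcoal-stripped FBS medium, seeded 3,000/well for 5 h, then compound-treated 16 h at 37C. ONE-Glo luminescence read after 30 min at room temperature; gain of signal versus DMSO.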

[17] = biological target: Thyroid hormone receptor alpha (Rattus norvegicus) + Thyroid hormone receptor beta (Rattus norvegicus) (UniProt P18113+P63059); assay: TOX21_TR_LUC_GH3_Agonist_Followup: Tox21 GH3 Thyroid Hormone Receptor Agonism Luciferase Follow-Up Assay (AID 2283939)
Method in brief: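 Rat GH3 cells (1,500/well) in serum-free assay medium, treated with 15-point series, 92 uM to 5 nM final, for 24 h at 37C. Luciferase via ONE-Glo luminescence; gain of signal fitted against DMSO, T3 positive control.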

THRA (gene 7067) = THRA (gene 7067) (UniProt P10827); assay: TOX21_TRA_COA_Agonist_Followup_ratio: Tox21 Thyroid Hormone Receptor alpha Agonism through Coactivator Recruitment Follow-Up Assay, Ratio (AID 2283948; active = hit-call score of the fitted dose curve at least 0.9, where 1 is the maximum; inactive = score below 0.9)
Method in brief: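 Cell-free TR-FRET: GST-tagged TRα LBD (2.5 nM) with 0.10% BSA and compound, then fluorescein-SRC-2 peptide (200 nM) and Tb-anti-GST antibody (2 nM). Readout 520:495 nm ratio (ex 340 nm), normalized to DMSO (0%) and T3 (100%).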

THRB (gene 7068) = THRB (gene 7068) (UniProt P10828); assay: TOX21_TRB_COA_Agonist_Followup_ratio: Tox21 Thyroid Hormone Receptor beta Agonism through Coactivator Recruitment Follow-Up Assay, Ratio (AID 2283963; active = hit-call score of the fitted dose curve at least 0.9, where 1 is the maximum; inactive = score below 0.9)
Method in brief: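 Cell-free TR-FRET coactivator recruitment: GST-tagged TRβ LBD (5.0 nM) with 0.10% BSA incubated with compound, then fluorescein-SRC-2 peptide (200 nM) and Tb-anti-GST antibody (2 nM) added. 520:495 nm ratio normalized to DMSO (0%) and T3 (100%).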

[18] = biological target: Retinoic acid receptor RXR-alpha (Homo sapiens) (UniProt P19793); assay: TOX21_TR_RXR_BLA_Agonist_Followup_ratio: Tox21 Thyroid Hormone Receptor beta Retinoid X Receptor alpha (RXRa) Agonism Beta-lactamase (BLA) Follow-Up Assay, Ratio (AID 2283968)
Method in brief: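 RXRa-UAS-bla HEK293T cells, 5 h attachment at 37C/5% CO2, then 11 concentrations in triplicate for 16 h; 9-cis retinoic acid positive control. FRET-B/GCCF4-AM substrate 2 h at room temperature; 460:530 nm ratio, fitted for gain versus DMSO.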

[19] = TOX21_TR_RXR_BLA_Agonist_Followup_viability: Viability Assessment in the Tox21 Thyroid Hormone Receptor beta Retinoid X Receptor alpha (RXRa) Agonism Beta-lactamase (BLA) Follow-Up Assay (AID 2283970)
Method in brief: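 RXRa-UAS-bla HEK293T cells, 2,500/well in phenol red-free DMEM with 2% charcoal-stripped FBS, dosed for 16 h at 37C. Viability measured by CellTiter-Glo ATP luminescence; fitted bidirectionally against DMSO baseline, loss of signal indicating cytotoxicity.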

Measured: AC50

Chain of PGR (gene 5241) (P06401 whole entry, looked up): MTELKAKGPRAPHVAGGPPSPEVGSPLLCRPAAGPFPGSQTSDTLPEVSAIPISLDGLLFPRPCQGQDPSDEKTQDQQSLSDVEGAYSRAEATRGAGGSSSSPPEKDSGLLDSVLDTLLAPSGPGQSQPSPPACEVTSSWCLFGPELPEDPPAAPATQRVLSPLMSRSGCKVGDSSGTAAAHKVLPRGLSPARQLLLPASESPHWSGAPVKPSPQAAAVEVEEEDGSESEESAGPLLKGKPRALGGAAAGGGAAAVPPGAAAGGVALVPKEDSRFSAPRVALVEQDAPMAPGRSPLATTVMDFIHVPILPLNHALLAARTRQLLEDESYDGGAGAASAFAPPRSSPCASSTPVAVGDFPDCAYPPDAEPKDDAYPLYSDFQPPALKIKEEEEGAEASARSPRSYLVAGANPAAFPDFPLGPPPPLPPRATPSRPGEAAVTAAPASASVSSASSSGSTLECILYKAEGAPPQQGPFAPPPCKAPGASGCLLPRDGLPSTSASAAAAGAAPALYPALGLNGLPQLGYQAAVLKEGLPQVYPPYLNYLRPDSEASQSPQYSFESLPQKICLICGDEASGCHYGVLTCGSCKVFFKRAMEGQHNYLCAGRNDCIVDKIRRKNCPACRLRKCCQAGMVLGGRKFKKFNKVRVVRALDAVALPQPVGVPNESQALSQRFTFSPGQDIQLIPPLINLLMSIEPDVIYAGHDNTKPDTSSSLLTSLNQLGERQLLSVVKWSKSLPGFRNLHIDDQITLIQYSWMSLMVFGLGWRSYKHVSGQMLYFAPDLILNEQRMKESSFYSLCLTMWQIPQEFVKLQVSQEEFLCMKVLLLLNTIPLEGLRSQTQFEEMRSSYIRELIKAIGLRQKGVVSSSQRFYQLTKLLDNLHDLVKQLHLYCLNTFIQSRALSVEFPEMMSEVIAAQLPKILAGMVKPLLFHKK
Chain of Cellular tumor antigen p53 (Homo sapiens) (P04637 whole entry, looked up): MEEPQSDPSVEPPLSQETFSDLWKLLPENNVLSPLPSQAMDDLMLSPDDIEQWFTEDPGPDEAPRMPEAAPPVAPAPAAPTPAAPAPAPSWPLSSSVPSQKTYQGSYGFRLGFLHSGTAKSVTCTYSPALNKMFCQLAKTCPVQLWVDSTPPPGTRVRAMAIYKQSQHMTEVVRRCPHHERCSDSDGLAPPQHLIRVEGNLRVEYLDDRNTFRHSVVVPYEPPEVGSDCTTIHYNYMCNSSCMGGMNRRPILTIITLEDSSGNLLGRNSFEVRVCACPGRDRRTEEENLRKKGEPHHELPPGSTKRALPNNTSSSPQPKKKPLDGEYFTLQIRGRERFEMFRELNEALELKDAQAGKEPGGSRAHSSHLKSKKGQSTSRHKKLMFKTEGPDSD
Chain of THRB (gene 7068) (P10828 whole entry, looked up, the tested form may be a part): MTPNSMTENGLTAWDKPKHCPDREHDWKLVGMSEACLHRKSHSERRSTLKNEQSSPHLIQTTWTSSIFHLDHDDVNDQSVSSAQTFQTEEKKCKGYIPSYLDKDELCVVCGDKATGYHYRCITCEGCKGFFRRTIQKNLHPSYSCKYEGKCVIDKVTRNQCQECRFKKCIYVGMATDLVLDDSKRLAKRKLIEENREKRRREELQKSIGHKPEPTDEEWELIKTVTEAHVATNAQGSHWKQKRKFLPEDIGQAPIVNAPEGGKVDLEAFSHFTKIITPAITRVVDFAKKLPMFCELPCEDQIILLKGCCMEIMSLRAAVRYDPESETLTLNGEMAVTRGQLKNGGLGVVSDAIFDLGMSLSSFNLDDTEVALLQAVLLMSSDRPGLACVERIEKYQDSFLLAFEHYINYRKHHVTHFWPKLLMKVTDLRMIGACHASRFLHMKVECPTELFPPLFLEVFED
Chain of Retinoic acid receptor RXR-alpha (Homo sapiens) (P19793 whole entry, looked up): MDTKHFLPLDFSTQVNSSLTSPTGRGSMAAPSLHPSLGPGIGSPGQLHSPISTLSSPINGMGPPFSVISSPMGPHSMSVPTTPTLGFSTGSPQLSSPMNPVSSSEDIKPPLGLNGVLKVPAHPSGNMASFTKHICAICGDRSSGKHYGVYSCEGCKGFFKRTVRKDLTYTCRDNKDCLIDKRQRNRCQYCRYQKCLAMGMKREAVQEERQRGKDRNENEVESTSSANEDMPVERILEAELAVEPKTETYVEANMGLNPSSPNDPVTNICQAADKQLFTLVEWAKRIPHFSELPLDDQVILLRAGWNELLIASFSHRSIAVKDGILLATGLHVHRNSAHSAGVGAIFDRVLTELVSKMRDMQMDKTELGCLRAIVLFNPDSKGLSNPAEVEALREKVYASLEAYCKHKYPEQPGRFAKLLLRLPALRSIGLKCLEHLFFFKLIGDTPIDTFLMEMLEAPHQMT
Chain of Thyroid hormone receptor alpha (Rattus norvegicus) + Thyroid hormone receptor beta (Rattus norvegicus) (P63059 whole entry, looked up): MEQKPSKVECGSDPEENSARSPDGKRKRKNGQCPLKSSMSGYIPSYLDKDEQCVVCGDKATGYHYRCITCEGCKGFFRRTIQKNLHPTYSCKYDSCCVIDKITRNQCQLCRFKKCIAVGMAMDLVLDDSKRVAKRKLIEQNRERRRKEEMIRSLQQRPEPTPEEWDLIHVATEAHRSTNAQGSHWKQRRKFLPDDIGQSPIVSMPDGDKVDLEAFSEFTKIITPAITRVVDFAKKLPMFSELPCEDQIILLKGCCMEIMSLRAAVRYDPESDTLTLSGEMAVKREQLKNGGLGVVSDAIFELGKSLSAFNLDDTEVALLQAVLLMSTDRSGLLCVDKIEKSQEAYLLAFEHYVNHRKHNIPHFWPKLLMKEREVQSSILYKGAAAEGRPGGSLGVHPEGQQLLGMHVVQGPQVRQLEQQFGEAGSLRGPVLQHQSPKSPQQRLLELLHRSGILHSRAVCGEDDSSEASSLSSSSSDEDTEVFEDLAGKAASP
Chain of Thyroid hormone receptor alpha (Rattus norvegicus) + Thyroid hormone receptor beta (Rattus norvegicus) (P18113 whole entry, looked up): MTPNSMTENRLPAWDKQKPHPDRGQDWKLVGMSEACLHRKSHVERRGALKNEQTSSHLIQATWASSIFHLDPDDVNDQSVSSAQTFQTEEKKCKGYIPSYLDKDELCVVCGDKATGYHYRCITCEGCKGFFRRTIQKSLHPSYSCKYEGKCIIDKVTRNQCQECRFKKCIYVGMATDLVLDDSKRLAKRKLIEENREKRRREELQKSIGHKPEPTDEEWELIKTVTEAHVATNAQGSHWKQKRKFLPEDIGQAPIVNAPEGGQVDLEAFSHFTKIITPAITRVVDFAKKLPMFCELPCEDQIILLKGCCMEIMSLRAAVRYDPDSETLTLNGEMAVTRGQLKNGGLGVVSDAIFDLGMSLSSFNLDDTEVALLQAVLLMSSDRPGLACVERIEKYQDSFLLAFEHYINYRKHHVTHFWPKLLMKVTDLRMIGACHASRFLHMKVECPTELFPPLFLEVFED
Chain of THRA (gene 7067) (P10827 whole entry, looked up, the tested form may be a part): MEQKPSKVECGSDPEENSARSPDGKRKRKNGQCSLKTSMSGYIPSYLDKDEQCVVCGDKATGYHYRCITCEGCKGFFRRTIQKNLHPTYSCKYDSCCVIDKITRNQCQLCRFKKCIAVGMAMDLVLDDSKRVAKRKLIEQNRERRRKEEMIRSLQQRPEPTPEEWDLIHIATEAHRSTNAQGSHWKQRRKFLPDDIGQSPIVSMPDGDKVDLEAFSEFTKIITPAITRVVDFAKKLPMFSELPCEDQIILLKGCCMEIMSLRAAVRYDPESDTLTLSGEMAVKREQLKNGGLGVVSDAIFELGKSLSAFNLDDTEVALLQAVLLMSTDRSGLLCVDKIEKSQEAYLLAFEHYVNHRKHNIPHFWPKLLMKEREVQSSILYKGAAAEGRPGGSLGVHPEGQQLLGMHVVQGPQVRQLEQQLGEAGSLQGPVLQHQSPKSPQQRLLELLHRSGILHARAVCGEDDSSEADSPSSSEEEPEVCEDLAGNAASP

C[C@]12C=CC(=O)C=C1[C@@H](F)C[C@@H]1[C@@H]2[C@@H](O)C[C@@]2(C)[C@H]1CC[C@]2(O)C(=O)CO
inactive: [1] | [2] | [5] | [6] | [7] | [8] | PGR (gene 5241) [9] | [10] | [11] | [12]
active: [3] 37.3 µM | [4] 43.5 µM

O=C(O)COC(=O)Cc1ccccc1Nc1c(Cl)cccc1Cl
inactive: [1] | [2] | [3] | [4] | [5] | [6] | [7] | [8]

COc1cc(C(=O)OCCCN2CCCN(CCCOC(=O)c3cc(OC)c(OC)c(OC)c3)CC2)cc(OC)c1OC
inactive: [1] | [2] | [3] | [4] | [5] | [6] | [7] | [8]

O=C(CS)Nc1ccccc1
inactive: [1] | [2] | [3] | [4] | [5] | [6] | [7] | [8]

CC(=O)Oc1ccc2c(c1)CC[C@@H]1[C@@H]2CC[C@]2(C)[C@@H](O)CC[C@@H]12
inactive: [1] | [2] | [3] | [4] | [5] | [6] | [7] | [8] | [13] | [10]
active: PGR (gene 5241) [9] 0.846 µM | PGR (gene 5241) [14] 0.449 µM

O=C(Nc1ccc(Cl)c(Cl)c1)C1CC1
inactive: PGR (gene 5241) [15] | PGR (gene 5241) [9] | [13] | [10] | PGR (gene 5241) [16] | PGR (gene 5241) [14] | [11] | [12]

COc1cc(C)c(/C=C/C(C)=C/C=C/C(C)=C/C(=O)O)c(C)c1C
inactive: THRA (gene 7067) | THRB (gene 7068) | [19]
active: [17] 0.767 µM | [18] 0.593 µM
